Activity calls are given as the source filed them. The calls were made as follows: active = hit-call score of the fitted dose curve at least 0.9, where 1 is the maximum; inactive = score below 0.9.

Among the data in PubChem BioAssay (EPA / NIEHS) are outcome and AC50 values, retold here.

The first assay in a line: BSK_SAg_Proliferation: Cell Proliferation Assessment in the BioMAP Diversity Plus: SAg Assay (AID 2283095).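 Also: relative cell number as total protein by SRB absorbance in sub-confluent culture.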 Particulars: primary human HUVEC with PBMC. In outline:
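Human umbilical vein endothelial cells co-cultured with peripheral blood mononuclear cells; total protein measured by sulforhodamine B staining (0.1% SRB after 10% TCA fixation), absorbance at 560 nm, at 96 h. Bidirectional fit against DMSO baseline.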
Take `CCCCc1nc2cccnc2n1Cc1ccc(-c2ccccc2-c2nnn[nH]2)cc1`: the result was inactive.
The term AC50 denotes the concentration at which the activity in the assay is half-maximal. In the case of `CCN(CC)CCOc1ccc(C(=C(Cl)c2ccccc2)c2ccccc2)cc1`, the AC50 was 3.54 µM (active).
For the molecule `NC(=Nc1ccccc1)Nc1ccccc1`, the outcome was inactive.
For the molecule `CCc1cc(C2=C(C(=O)O)N(c3ccccc3C(F)(F)F)S(=O)(=O)c3ccccc32)cc2c1OCO2`, the AC50 was 15.3 µM (active).
On the same count and under the same terms, as for `O=C1OC(c2ccc(O)cc2)(c2ccc(O)cc2)c2ccccc21`, the figure is 29.3 µM (active).
With `CCCCCCCCCC[N+](C)(C)[O-]`, the result was inactive.
Still for that read-out and setting: as for `CCCCCCC(CCCCCCCCCCC(=O)OCC(COC(C)=O)OC(C)=O)OC(C)=O` (stereo not drawn), the entry is “inactive”.
On to `O=C(O)CN(CC(=O)O)CC(=O)O`, for which the AC50 was 29.1 µM (active).
Turning to `CC(=O)OCC(COC(C)=O)OC(C)=O`, the result was inactive.
As for `COc1ccc(C(=O)Nc2nc3ccccc3c(NCc3ccccc3)c2C#N)cc1`, the AC50 is 6.22 µM (active).
In the case of `CN(C)C(=O)NC1(c2ccccc2)CCN(CCC[C@]2(c3ccc(Cl)c(Cl)c3)CCCN(C(=O)c3ccccc3)C2)CC1`, the AC50 is 7.39 µM (active).
Consider `Cc1cc(Cc2ccc(N)c(C)c2)ccc1N`, for which the result was inactive.
Turning to `CN(C)C(=O)NC1(c2ccccc2)CCN(CC[C@@]2(c3ccc(F)c(F)c3)CN(C(=O)c3ccccc3)CCO2)CC1`, the AC50 was 26.1 µM (active).
Consider `CCC(C)N(C)C(=O)c1cc2ccccc2c(-c2ccccc2Cl)n1` (stereo not drawn), for which the result was inactive.
Turning to `CC(=O)OC1CC(C)OC(C)O1` (stereo not drawn), the AC50 is 13.5 µM (active).
As to `CC(COCC(C)OC(=O)c1ccccc1)OC(=O)c1ccccc1` (stereo not drawn), the outcome was inactive.
As to `CC(C)(O)c1ccc(CNC(=O)c2cccnc2Oc2ccc(F)cc2)cc1`, the outcome was inactive.
On to `CSc1ccc(Oc2ccc(S(N)(=O)=O)cc2CN(C)C)cc1C`, for which the AC50 was 23.3 µM (active).
Same read-out and setting: next, `CC(C)OC(=O)C(C)(C)Oc1ccc(C(=O)c2ccc(Cl)cc2)cc1`: 29.5 µM (active); `Cc1c(C)c2c(c(C)c1O)CCC(C)(COc1ccc(CC3SC(=O)NC3=O)cc1)O2` (stereo not drawn): 14.1 µM (active); `CCCCC(CC)COP(=O)(OCC(CC)CCCC)OCC(CC)CCCC` (stereo not drawn): 5.3 µM (active).
Take `CCc1nc(N)nc(N)c1-c1ccc(Cl)cc1`: the result was inactive.
In the case of `S=c1[nH]c2ccccc2s1`, the result was inactive.
Still for that read-out and setting: next, `NC1CCCCC1`: “inactive”.
In the case of `Cc1ccc(-c2cc(C(F)(F)F)nn2-c2ccc(S(N)(=O)=O)cc2)cc1`, the AC50 is 23 µM (active).
On the same count and under the same terms, next, `O=C(NS(=O)(=O)/C=C/c1cccs1)c1ccc(F)cc1Br`: 3.54 µM (active).
Turning to `CC1(C)C(=O)NC(=O)N1CO`, the outcome was inactive.
The same measure, in the same setting: as for `C=CCc1ccc(OC)c(OC)c1`, the entry is “inactive”.

A short description of another assay: BSK_SAg_SRB: Viability Assessment in the BioMAP Diversity Plus: SAg Assay (AID 2283096).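 Also: cells read one day after compound addition; hits may be either gain or loss of signal compared with DMSO.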 Conditions: primary human HUVEC with PBMC. A digest of the protocol: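 Endothelial/PBMC primary human co-culture; compound 24 h; fix 10% TCA, stain 0.1% SRB, A560; protein content as cytotoxicity proxy; bidirectional curve fit, DMSO = baseline.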
In the case of `CCCCc1nc2cccnc2n1Cc1ccc(-c2ccccc2-c2nnn[nH]2)cc1`, the outcome was inactive.
As for `CCN(CC)CCOc1ccc(C(=C(Cl)c2ccccc2)c2ccccc2)cc1`, the AC50 was 11.1 µM (active).
Turning to `NC(=Nc1ccccc1)Nc1ccccc1`, the outcome was inactive.
Same read-out and setting: next, `CCc1cc(C2=C(C(=O)O)N(c3ccccc3C(F)(F)F)S(=O)(=O)c3ccccc32)cc2c1OCO2`: “inactive”.
Same read-out and setting: as for `O=C1OC(c2ccc(O)cc2)(c2ccc(O)cc2)c2ccccc21`, the entry is “inactive”; as for `CCCCCCCCCC[N+](C)(C)[O-]`, “inactive”; as for `CCCCCCC(CCCCCCCCCCC(=O)OCC(COC(C)=O)OC(C)=O)OC(C)=O` (stereo not drawn), “inactive”.
The same measure, in the same setting: next, `O=C(O)CN(CC(=O)O)CC(=O)O`: “inactive”.
Regarding `CC(=O)OCC(COC(C)=O)OC(C)=O`, the outcome was inactive.
The same measure, in the same setting: as for `COc1ccc(C(=O)Nc2nc3ccccc3c(NCc3ccccc3)c2C#N)cc1`, the entry is “inactive”; as for `CN(C)C(=O)NC1(c2ccccc2)CCN(CCC[C@]2(c3ccc(Cl)c(Cl)c3)CCCN(C(=O)c3ccccc3)C2)CC1`, “inactive”; as for `Cc1cc(Cc2ccc(N)c(C)c2)ccc1N`, “inactive”.
Same read-out and setting: as for `CN(C)C(=O)NC1(c2ccccc2)CCN(CC[C@@]2(c3ccc(F)c(F)c3)CN(C(=O)c3ccccc3)CCO2)CC1`, the entry is “inactive”; as for `CCC(C)N(C)C(=O)c1cc2ccccc2c(-c2ccccc2Cl)n1` (stereo not drawn), “inactive”; as for `CC(=O)OC1CC(C)OC(C)O1` (stereo not drawn), “inactive”.
On the same count and under the same terms, next, `CC(COCC(C)OC(=O)c1ccccc1)OC(=O)c1ccccc1` (stereo not drawn): “inactive”; `CC(C)(O)c1ccc(CNC(=O)c2cccnc2Oc2ccc(F)cc2)cc1`: “inactive”.
For `CN(C)CCCN1c2ccccc2Sc2ccc(Cl)cc21`, the AC50 is 28.3 µM (active).
With `CSc1ccc(Oc2ccc(S(N)(=O)=O)cc2CN(C)C)cc1C`, the outcome was inactive.
Take `CC(C)OC(=O)C(C)(C)Oc1ccc(C(=O)c2ccc(Cl)cc2)cc1`: the AC50 is 28.9 µM (active).
With `Cc1c(C)c2c(c(C)c1O)CCC(C)(COc1ccc(CC3SC(=O)NC3=O)cc1)O2` (stereo not drawn), the AC50 was 23.7 µM (active).
Still for that read-out and setting: next, `CCCCC(CC)COP(=O)(OCC(CC)CCCC)OCC(CC)CCCC` (stereo not drawn): 5.38 µM (active).
With `CCc1nc(N)nc(N)c1-c1ccc(Cl)cc1`, the result was inactive.
Still for that read-out and setting: next, `S=c1[nH]c2ccccc2s1`: “inactive”; `NC1CCCCC1`: “inactive”.
On to `Cc1ccc(-c2cc(C(F)(F)F)nn2-c2ccc(S(N)(=O)=O)cc2)cc1`, for which the AC50 was 27.8 µM (active).
Take `O=C(NS(=O)(=O)/C=C/c1cccs1)c1ccc(F)cc1Br`: the result was inactive.
The same measure, in the same setting: as for `CC1(C)C(=O)NC(=O)N1CO`, the entry is “inactive”.
On to `COC(=O)[C@H]1[C@H]2C[C@@H]3c4[nH]c5cc(OC)ccc5c4CCN3C[C@H]2C[C@@H](OC(=O)c2cc(OC)c(OC)c(OC)c2)[C@@H]1OC`, for which the AC50 is 25.9 µM (active).
In the case of `C=CCc1ccc(OC)c(OC)c1`, the outcome was inactive.
